Experiment [1] deals with T1, Hexokinase-4 (Homo sapiens) + Glucokinase regulatory protein (Homo sapiens) (UniProt P35557+Q14397). Briefly: qHTS assay for inhibitors of recombinant human GCK-GKRP interaction: Diaphorase-coupled assay (AID 743205). In a few lines: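 Inhibitors of the GCK–GKRP complex relieve GKRP suppression of GCK, detected through a G6PDH–diaphorase cascade reducing resazurin. Human GST-GCK and FLAG-GKRP are used at 10 nM with 5 mM glucose and 0.4 mM ATP.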
(In general: qHTS replaces the single test concentration by a dilution series.)

Experiment [2] concerns the target T1, Hexokinase-4 (Homo sapiens) + Glucokinase regulatory protein (Homo sapiens). The experiment in a line: qHTS assay for inhibitors of recombinant human GCK-GKRP interaction: ADP-Glo assay (AID 743206).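 Further: plate controls were DMSO plus enzyme for no effect and no enzyme for full effect.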 The method, boiled down:
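Pin-transferred compounds meet a 15 nM GST-GCK/15 nM FLAG-GKRP/2 uM S6P mix (dispense concentrations). ATP is then added to 0.4 mM final with 5 mM glucose, and the reaction runs 60 min at room temperature. ADP is quantified luminescently.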

For experiment [3] the target is unchanged. The experiment in a line: qHTS assay for inhibitors of recombinant human GCK-GKRP interaction: HTRF assay (AID 743207).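 Further: 0% = DMSO with GCK present and -100% = DMSO wells lacking GCK.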 In a few lines:
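Steps: dispense GCK–GKRP complex (5 nM each, GST- and FLAG-tagged) with 2 uM S6P; pin in compounds; add XL665/Eu-cryptate-labelled antibodies; incubate 60 min at room temperature; read time-resolved FRET at 665 and 615 nm.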

Experiment [4] in a line: qHTS Assay for Identifying Gametocytocidal Compounds (AID 743244). Further: potency means the concentration at half of the fitted maximal effect.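 On max response: on the % scale 0 is the no-effect control and ±100 the full control effect; actives lower the fluorescent signal which means gametocytes are killed.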 The conditions noted are these: P. falciparum 3D7 stage III-V gametocytes, alamarBlue, 72 h; max response: stronger effect = lower value. The method, boiled down:
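In this qHTS viability screen, late-stage 3D7 gametocytes are incubated with compound for 72 h, then with alamarBlue for 24 h; reduced resorufin fluorescence marks killing.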

Experiment [5] is described as follows: qHTS profiling of the MIPE4 collection as inhibitors of Plasmodium falciparum (3D7) proliferation (AID 743344; call rule not given here;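 further: scaled between DMSO vehicle wells and 0.29 µM artemisinin as full inhibition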). Conditions: P. falciparum 3D7 in erythrocytes, SYBR Green DNA fluorescence, 72 h; at 28.5 µM (top of the series) unless noted. In a few lines: (§1)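 Parasite DNA was quantified by SYBR Green I fluorescence (ex 485, em 535 nm) after overnight lysis in saponin/Triton buffer at room temperature. Cultures at 0.3% parasitemia and 2.5% hematocrit were first exposed to compound for 72 h at 37 C; signals were normalised to artemisinin (0.29 uM) and vehicle wells.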

Experiment [6] is described as follows: qHTS profiling of the MIPE4 collection as inhibitors of Plasmodium falciparum (DD2) proliferation (AID 743345; call rule not given here). Conditions: P. falciparum Dd2 in erythrocytes, SYBR Green DNA, 72 h; at 28.5 µM (top of the series) unless noted. In a few lines: as §1
Experiment [7] can be described thus: qHTS profiling of the MIPE4 collection as inhibitors of Plasmodium falciparum (DD2) proliferation (Rep 2) (AID 743346; call rule not given here). The conditions noted are these: P. falciparum Dd2 in erythrocytes, SYBR Green DNA, 72 h; at 28.5 µM (top of the series) unless noted. The method, boiled down:
as §1

Experiment [8] is described as follows: qHTS profiling of the MIPE4 collection as inhibitors of Plasmodium falciparum (HB3) proliferation (AID 743347; call rule not given here;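 further: plate controls were DMSO vehicle wells for no effect and artemisinin wells for full effect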). Conditions: P. falciparum HB3 in erythrocytes, SYBR Green DNA, 72 h; at 28.5 µM (top of the series) unless noted. The method, boiled down:
as §1

Experiment [9] can be described thus: High-throughput drug toxicity screening in the BPDCN cell line Gen2.2 (AID 1224824; call rule not given here;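 further: cells exposed to compounds for 48 h before reading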). The conditions noted are these: Gen2.2 BPDCN cells; at 45.8 µM (top of the series) unless noted. The method, boiled down: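 Gen2.2, 500 cells/well, phenol red-free RPMI/10% FBS/Pen-Strep; 48 h cpd, 37 °C/5% CO2; CTG lum, 15 min RT. Norm: DMSO = 100%, bortezomib 9.2 uM final = 0%.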

Experiment [10] in a line: High-throughput drug toxicity screening in the BPDCN cell line Cal-1 (AID 1224825; call rule not given here;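 further: cells exposed to compounds for 48 h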). Conditions: Cal-1 BPDCN cell viability, qHTS; at 45.8 µM (top of the series) unless noted. The method, boiled down:
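Viability of the BPDCN line Cal-1 is measured as ATP-based luminescence (CellTiter-Glo) following 48 h incubation with compounds. Percent activity uses DMSO-treated wells as 100% and 9.2 uM bortezomib as 0%.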

Experiment [11] can be described thus: qHTS assay for measurement of the activity of small molecule inhibitors on Zika virus induced Caspase-3 activity in human iPSC derived neural progenitor cells (hNPCs) (AID 1224857). Further: % of control where 0% means no effect; nearly all actives have a fitted effect of over 65% in size. In a few lines: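 In medium with heparin 2 ug/ml and cyclopamine 2 uM, hNPCs (350 cells/well) received compound for one hour and then Zika virus at 2 FFU/cell; caspase activity was measured by Caspase-Glo 3/7 luminescence 6 h post-infection.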

Experiment [12] can be described thus: qHTS assay for measurement of the activity of small molecule inhibitors on Zika virus induced Caspase-3 activity in human astrocytoma cells (AID 1224859).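 Further: plate controls were ZIKV-infected untreated cells for no effect and uninfected cells for full effect.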 In a few lines:
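A cell-based luminescent caspase-3/7 assay used SNB-19 cells infected with ZIKV (2 FFU/cell) for 6 h following 1 h compound pretreatment.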

The nature of experiment [13]: qHTS Screen of the MIPE 4.0 Collection Against Ewings Sarcoma (TC71) (AID 1259253). Further: potency means the concentration at half of the fitted maximal effect; nearly all actives have a fitted effect of over 40% in size. The method, boiled down:
(§2)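 Measured: ATP luminescence (CellTiter-Glo) 10 min after reagent addition, following 48 h drug treatment. Relative luciferase units converted to percent activity, with no-cell wells as full and DMSO wells as zero inhibition.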

Experiment [14] can be described thus: qHTS Screen of the MIPE 4.0 Collection Against Ewings Sarcoma (EW8) (AID 1259255). Further: nearly all actives have a fitted effect of over 35% in size. Further: potency means the concentration at half of the fitted maximal effect.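 On viability: 100% = DMSO-treated cells and 0% = medium-only wells without cells.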 In a few lines:
as §2

Experiment [15] can be described thus: qHTS profiling for inhibitors of Plasmodium falciparum (3D7) proliferation (AID 743322; call rule not given here;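 further: infected erythrocytes exposed to compound for 72 h before lysis; 100% = DMSO vehicle wells and 0% = 0.29 µM artemisinin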). Conditions: P. falciparum 3D7 proliferation; at 28.7 µM (top of the series) unless noted. In a few lines: as §1
The nature of experiment [16]: qHTS profiling for inhibitors of Plasmodium falciparum (DD2) proliferation (AID 743323; call rule not given here). Conditions: lower = more inhibition; at 28.7 µM (top of the series) unless noted. In a few lines: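 P. falciparum Dd2-infected erythrocytes (0.3% parasitemia, 2.5% hematocrit) exposed 72 h at 37 C, 5% CO2. Lysis with SYBR Green, overnight at room temperature, fluorescence 485/535 nm; normalized to 0.29 uM artemisinin and DMSO.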

Structures are written as SMILES. Several values for one entry are separate records, joined by “and”; a condition that tells them apart may be missing. Equal entries are not always repeated. Inconclusive results are not listed. Activity calls are given as the source filed them. Unless noted, the call rests on the fitted dose curve; in most records, active means well fitted curve in the direction sought with a large enough effect; inconclusive means small, poorly fitted or top-dose-only effect, or another doubt; inactive means no such curve, though single readings can be large; an effect the other way counts as inactive or inconclusive.

T1 sequence (P35557 whole entry, looked up): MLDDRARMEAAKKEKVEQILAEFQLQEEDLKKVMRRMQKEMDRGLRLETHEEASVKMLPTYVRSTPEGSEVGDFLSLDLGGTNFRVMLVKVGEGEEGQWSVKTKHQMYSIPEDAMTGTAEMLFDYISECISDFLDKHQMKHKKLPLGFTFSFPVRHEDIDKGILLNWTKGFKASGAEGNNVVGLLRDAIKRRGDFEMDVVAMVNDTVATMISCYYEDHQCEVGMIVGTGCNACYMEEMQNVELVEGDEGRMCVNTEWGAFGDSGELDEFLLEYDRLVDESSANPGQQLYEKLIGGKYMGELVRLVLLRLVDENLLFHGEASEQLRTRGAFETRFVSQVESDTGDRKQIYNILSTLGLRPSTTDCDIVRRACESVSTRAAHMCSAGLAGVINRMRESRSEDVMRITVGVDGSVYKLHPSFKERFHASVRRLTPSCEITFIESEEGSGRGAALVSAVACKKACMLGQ
T1 sequence (Q14397 whole entry, looked up): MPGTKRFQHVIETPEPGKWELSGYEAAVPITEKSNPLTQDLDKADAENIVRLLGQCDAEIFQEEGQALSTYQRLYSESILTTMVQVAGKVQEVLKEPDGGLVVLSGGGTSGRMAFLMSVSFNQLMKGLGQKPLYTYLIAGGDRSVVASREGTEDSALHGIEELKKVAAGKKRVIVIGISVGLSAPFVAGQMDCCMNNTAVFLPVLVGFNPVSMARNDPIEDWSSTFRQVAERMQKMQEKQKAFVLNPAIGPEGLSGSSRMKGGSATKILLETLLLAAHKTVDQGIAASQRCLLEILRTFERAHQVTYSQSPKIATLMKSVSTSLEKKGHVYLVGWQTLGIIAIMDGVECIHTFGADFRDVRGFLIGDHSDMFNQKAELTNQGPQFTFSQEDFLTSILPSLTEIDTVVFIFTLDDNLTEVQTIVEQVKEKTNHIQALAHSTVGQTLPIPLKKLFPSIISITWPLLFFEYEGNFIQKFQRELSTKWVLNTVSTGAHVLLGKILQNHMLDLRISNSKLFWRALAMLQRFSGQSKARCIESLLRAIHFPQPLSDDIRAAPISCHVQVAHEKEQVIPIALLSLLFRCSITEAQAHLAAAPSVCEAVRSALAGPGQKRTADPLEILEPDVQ

Consider `Oc1ccc(-c2nc(-c3ccc(F)cc3)c(-c3ccncc3)[nH]2)cc1`, for which the outcome in [1], in [2] and in experiment [3] was inactive. Moreover, the max response in [4] is 19.1% (inactive). Also, the parasite growth, % of DMSO control in experiment [5] was 37%. Also, the parasite growth remaining, % of DMSO control (lower = more inhibition) in [6] was found to be 79.6%. The compound further gave a parasite growth, % of control (lower = inhibition) in [7] of 35.5%. The compound also had a growth, % of control in experiment [8] of 24.5%. For the same compound, in experiment [9], the cell viability, % of control (lower = more cytotoxic) is 136%. Moreover, the viability (% of control) in experiment [10] was found to be 54.8%. Moreover, the Potency result in experiment [11] and in [12] was “inactive” throughout.
With `COC(=O)C1=C(C)NC(C)=C(C(=O)OCCCN2CCC(c3ccccc3)(c3ccccc3)CC2)C1c1cccc([N+](=O)[O-])c1` (stereo not drawn), the Potency in experiment [4] is 10 µM (active); in experiment [13], 20.9 µM (active); in experiment [14], 18.7 µM (active). In addition, the parasite growth, % of DMSO control in experiment [5] is 114%. Also, the parasite growth remaining, % of DMSO control (lower = more inhibition) in [6] worked out at 107%. Besides, the parasite growth, % of control (lower = inhibition) in experiment [7] is 86.6%. This compound also gave a growth, % of control in experiment [8] of 102%. For the same compound, the cell viability, % of control (lower = more cytotoxic) in experiment [9] is 109%. Also, the viability (% of control) in experiment [10] came out at 123%. In addition, the Potency result in [11] and in experiment [12] was “inactive” each time.
In experiment [5], `Cc1c(C(=O)NN2CCCCC2)nn(-c2ccc(Cl)cc2Cl)c1-c1ccc(Cl)cc1` registered a parasite growth, % of DMSO control of 6.76%. Also, the parasite growth remaining, % of DMSO control (lower = more inhibition) in experiment [6] turned out to be 8.4%. Moreover, the parasite growth, % of control (lower = inhibition) in experiment [7] was 17.7%. The same compound had a growth, % of control in [8] of 8.97%. The cell viability, % of control (lower = more cytotoxic) in experiment [9] worked out at 24.4%. Further, the viability (% of control) in [10] turned out to be 13.1%. Besides, the Potency entry in experiment [11] and in [12] was “inactive” throughout. For the same compound, the Potency in experiment [13] is 23.5 µM (active); in experiment [14] it was 26.4 µM (active).
As to `O=C1c2c(O)cc(O)cc2OC(c2ccc(O)c(O)c2)C1O` (stereo not drawn), the outcome in experiment [1], in experiment [2] and in [3] was inactive. The same compound displayed a parasite growth, % of DMSO control in experiment [5] of 75.5%. The parasite growth remaining, % of DMSO control (lower = more inhibition) in [6] is 93.8%. For the same compound, the parasite growth, % of control (lower = inhibition) in experiment [7] turned out to be 64.4%. For the same compound, the growth, % of control in experiment [8] amounted to 99.5%. Also, in experiment [9], the cell viability, % of control (lower = more cytotoxic) was 155%. Further, the viability (% of control) in experiment [10] came out at 105%. In addition, the Potency entry in [11], in experiment [12] and in experiment [14] was “inactive” throughout.
For the compound `S=c1nc[nH]c2nc[nH]c12`, the remaining parasite growth % (stronger effect = lower value) in experiment [15] was 58.5% [at 57.5 µM]. Besides, in [16], the activity, percent of control turned out to be 88.8% [at 57.5 µM]. The parasite growth, % of DMSO control in [5] is 68.3%. Also, in experiment [6], the parasite growth remaining, % of DMSO control (lower = more inhibition) came out at 96%. In experiment [7], this compound registered a parasite growth, % of control (lower = inhibition) of 6.58%. In [8], the growth, % of control came out at 55.2%. Besides, the cell viability, % of control (lower = more cytotoxic) in experiment [9] came to 203%. For the same compound, the viability (% of control) in experiment [10] was 89.6%. Moreover, the Potency result in experiment [11] and in [12] was “inactive” in each case. The Potency in experiment [13] is 1.87 µM (active); in [14], 2.64 µM (active).
Turning to `CCN(CCO)CCCC(C)Nc1ccnc2cc(Cl)ccc12` (stereo not drawn), the max response in experiment [4] is -15.7% (inactive). In addition, the remaining parasite growth % (stronger effect = lower value) in [15] is 0.834% and 0.742%. Moreover, the activity, percent of control in experiment [16] was 105% and 9.47%. Also, the parasite growth, % of DMSO control in [5] amounted to 20.1%. Further, in experiment [6], the parasite growth remaining, % of DMSO control (lower = more inhibition) came out at 16.9%. Moreover, in experiment [7], the parasite growth, % of control (lower = inhibition) amounted to 15.4%. In addition, the growth, % of control in experiment [8] is 49.8%. Besides, the cell viability, % of control (lower = more cytotoxic) in experiment [9] amounted to 86.1%. Also, the viability (% of control) in experiment [10] amounted to 8.28%. The Potency entry in experiment [11] and in [12] was “inactive” throughout.

The values above are taken from PubChem BioAssay (NCATS).
